Pf Dd2 inh: qHTS Primary assay for Inhibitors of Plasmodium falciparum Dd2 growth in vitro; P. falciparum Dd2 growth, SYBR Green, 72 h; 120,000 compounds, 4.3% hits; Potency, µM (top dose mostly 28.9 µM), inactives show top-dose activity, negative = inhibition, hits mostly inhibitors; active = well fitted inhibition curve with a large enough effect;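 note: plate controls were DMSO vehicle for no effect and reference drug for full effect; nearly all actives have a fitted effect of over 65% in size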
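Readout: SYBR Green fluorescence, 485 nm excitation, 535 nm emission, after ~16 h lysis at 37C. Before that, Dd2-infected red cells (2.5% hematocrit) grew 72 h with compound, 29 uM top final concentration.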
The depositor's hits bear a star; i = inactive; [ ] = remark or other dose. The entries come from a sample that favours hits as a whole. Potency is the fitted concentration of half-maximal effect.

SMILES	Pf Dd2 inh
Cn1cc(-c2cnc3[nH]cc(CC(=O)NC4CCC4)c3c2)cn1	i
O=C(O)c1ccc(-c2ncc3cnc(-c4cccc(F)c4)cn23)cc1	i
O=C(c1n[nH]c2c1CCCC2)N1CCC2(CC1)NC(=O)N(c1ccccc1)N2	3.16µM*
CN1Cc2ccc(NCc3ccccc3)nc2C(C)(C(=O)NCc2cccnc2)C1 (stereo not drawn)	i
CN(Cc1ccccc1)Cc1nc2c(n1Cc1ccccc1)C(=O)N(Cc1ccccc1C#N)CCN2	10µM*
O=C1C(N2CCN(S(=O)(=O)c3ccc(F)cc3F)CC2)CCN1Cc1cccnc1 (stereo not drawn)	-7.9%
Cn1cnc(S(=O)(=O)N2CC[C@@H]3C(=O)NCCCCCCN(Cc4ccncc4)[C@@H]3C2)c1	15.2%
COc1ccc(CN2C(=O)[C@@H]3C[C@@H](CN3C(C)C)Oc3ccccc32)cc1	25.6%[44.1 µM]
COc1ccc(NC(=O)C2Cn3cccc3C(=O)N2C)cc1 (stereo not drawn)	-18.0%
c1cncc(-c2ccnc(NCCc3csc(-c4ccncc4)n3)n2)c1	-6.7%
CN1CCN(CC(=O)N2CCCC(c3ccc(Cl)cc3)C2)C1=O (stereo not drawn)	4.5%
CN(C(=O)c1ccccc1Cl)C1CCc2ccccc21 (stereo not drawn)	-13.3%[44.1 µM]
Cc1oc(-c2cccc(Cl)c2)nc1CN1CCC(C(=O)NCCCN2CCN(c3ccccc3F)CC2)CC1	-28.8%
CC1=C[C@@H](CNC(=O)c2ccccc2)[C@H](C(C)C)C[C@H]1Cc1nc2ccc(C)cc2[nH]1	-0.2%[44.1 µM]
COc1ccccc1NC(=O)NC1CC(=O)N(Cc2cccc(F)c2)C1 (stereo not drawn)	-1.0%
O=C1CCCCN1CC(=O)N1CCCC(c2ccccc2)(c2ccccc2)C1	i
CN1[C@@H](CCC(=O)N2CCN(c3ccccc3)CC2)CNC(=O)[C@@H]2[C@H]1CCN2Cc1cccc(Cl)c1	i
COCCC1(NC(=O)CCc2ccc(OC)cc2)CCN(C2CCOCC2)CC1	i
CCCCNC(=O)CCc1c(C)nc2c(c(C)nn2-c2ccccc2)c1C	-22.6%
CCOc1cc(=O)n2c(c1C(=O)Nc1cc(OC)cc(OC)c1)CCCC2	-20.5%
CN1CCCCCCN(C(=O)Nc2ccc3c(c2)OCCO3)CCC1=O	i
CCn1cc(C(=O)NCc2ccccc2Cl)c(=O)c2cc(S(=O)(=O)N3CCCCC3)ccc21	0.8%
COc1cccc(NC(=O)Cn2c(=O)n(-c3ccc(Cl)cc3)c(=O)c3sc4ccccc4c32)c1	11.2µM*
O=C(NCc1ccc2c(c1)OCO2)c1ccc2c(c1)N(Cc1cccc(Cl)c1)C(=O)c1ccccc1S2	10µM*
CS(=O)(=O)N1CCC(OC2CCN(C(=O)Nc3ccc4c(c3)OCCO4)CC2)CC1	i
SMILES	Pf Dd2 inh
COc1ncccc1-c1cnc2[nH]cc(CC(=O)Nc3ccccc3C)c2c1	10µM*
Cc1ccc(C(=O)N(CC(C)C)CC2CN(C(=O)Nc3cccc(Cl)c3)CCO2)cc1 (stereo not drawn)	-26.0%
COc1ccccc1CNC(=O)c1ccc(CSc2nc3ccncc3n2Cc2ccccc2C)cc1	7.08µM*
Cc1nc(N2CCC(NC(=O)c3ccccc3F)CC2)cc(C(F)(F)F)n1	i
Cc1ccc(NC(=O)N2CCCC(c3nccn3Cc3ccncc3)C2)cc1C (stereo not drawn)	2.9%
COc1ccc(-c2nc(C)nc3c2CN(C(=O)c2ccccc2)CC3)cc1	i
COc1ccc(S(=O)(=O)N(CC(=O)NCc2ccccc2OC)c2ccc(C)cc2)cc1	-20.3%
O=C(NCCc1noc(C2CC2)n1)c1ccoc1	35.3%
c1ccc2oc([C@H]3CCN(C4CCOCC4)C3)nc2c1	i
CC(C)Oc1cccc2c1c(NC(=O)C1CCOCC1)nn2C	-5.6%
C[C@]1(CO)[C@H]2Cc3sc(NC(=O)C4CCCCC4)nc3[C@@H](CC(=O)O)[C@]2(C)CC[C@H]1O	-20.6%
CCc1nc2ccc(C(=O)N3CCN(c4ccccc4F)CC3)cc2nc1CC	2.82µM*
Cc1noc([C@@H](C)NC(=O)COc2ccccc2)c1C(=O)O	-17.8%[44.1 µM]
Cc1noc(-c2cccn3c(CNC(=O)c4ccoc4)nnc23)n1	i
O=C1CC(c2ccccc2)N(C(=O)C2CCCC2)CCCCCCN1 (stereo not drawn)	-7.6%
COc1ccc(C(=O)NC2CCN(C(=O)N3CC4CC(C3)[C@H]3CCCC(=O)N3C4)CC2)c(OC)c1 (stereo partly drawn)	-26.8%
CC1CCN(C(=O)CSc2n[nH]c(-c3ccc(F)cc3)n2)CC1	-2.9%
C#CCN(C)CC[C@@H]1CC[C@H](O)[C@@H](C(=O)N(C)Cc2ccccc2)O1	-12.4%[44.1 µM]
COc1cccc(C(=O)N2CCC(C(NC(=O)c3cccc(C)c3)C(=O)N3CCCC3)CC2)c1 (stereo not drawn)	i
CCNC(=O)N1CC(Oc2ccccc2-c2nc(-c3cnccn3)no2)C1	-25.5%
O=C(CCn1cccn1)N1CCC2(CC1)CN(Cc1ccccc1)CC2CO (stereo not drawn)	21.4%
CC(C)c1nnc(C2CN(C(=O)c3ccc(F)cc3)CC23CCOCC3)o1 (stereo not drawn)	-1.6%
CCc1ccc(C(=O)c2cn(CC(=O)Nc3ccc(Cl)cc3)c3cc4c(cc3c2=O)OCO4)cc1	-28.3%
Cc1ccc(NC(=O)c2ccc3c(c2)N(C)C2CCCN2C3=O)cc1C (stereo not drawn)	-10.0%
COc1ccc(C(=O)NC(C(=O)NCC(C)C)C2CCN(C(=O)c3cccc(F)c3)CC2)cc1 (stereo not drawn)	i
SMILES	Pf Dd2 inh
O=C1Cc2c(-c3ccccc3OCc3ccccc3)n[nH]c2CN1Cc1ccccn1	10µM*
CCOC(=O)c1c(C)n(-c2ccc(OC)cc2)c2ccc(OC(=O)COc3ccccc3)cc12	11.2µM*
CN(C)CCCOCC1(C)COc2ccc(C(=O)Nc3ccc(F)c(Cl)c3)cc2N1 (stereo not drawn)	-21.5%[44.1 µM]
O=C(Cn1c(=O)n(Cc2nc(-c3ccccc3)no2)c(=O)c2cc3c(cc21)OCO3)Nc1ccc(Cl)cc1	10µM*
COc1ccc(C(=O)Nc2ccc(-c3noc([C@@H]4CCCN4Cc4ccc(Cl)cc4)n3)cn2)cc1	11.2µM*
O=C1c2ccccc2CN1C1CCN(Cc2cccnc2)CC1	21.7%
COC(=O)[C@@H](C)NC(=O)[C@H]1CN(S(=O)(=O)c2ccccc2)CCN1C(=O)NC1CCCCC1	13.7%
CCc1ccc(NC(=O)N2CC=C(c3c[nH]c4ccccc34)CC2)cc1	i
O=C(c1ccsc1)N1CCCC(n2cc(-c3nc(C4CC4)no3)nn2)C1 (stereo not drawn)	i
COc1ccc2cc1Nc1ccc(cc1)C[C@H](NCc1cccc(O)c1)C(=O)N(C)[C@@H](C(=O)Nc1ccccc1)C2	4.47µM*
O=C(Cc1ccc2c(c1)OCO2)N(Cc1ccncc1)Cc1cccc(OCCc2ccc(F)cc2)c1	11.2µM*
Cc1ccc(Cn2c(C(=O)Nc3cccc(Cl)c3)cc3sccc32)cc1	-24.4%
CCc1nnc(CN(C)C(=O)c2cnc(-c3ccc(C)cc3)[nH]c2=O)o1	6.2%
CCN(CC)Cc1cnc2c(C(=O)N3CCCCCCC3)cnn2c1	-3.9%
O=C(C1C2C(=O)N(C3CCCCCC3)C[C@@]23C=C[C@@H]1O3)N1C[C@@H]2[C@H](C1)[C@H]1CC[C@@H]2O1 (stereo partly drawn)	-4.6%
O=C1CO[C@H]2CCN(Cc3ccncc3)CC[C@@H]2N1Cc1ccccc1	i
Cc1ccc2nc(CO[C@H]3CN(Cc4ccc(Cl)cc4)C[C@H]3F)[nH]c2c1	-5.1%[44.1 µM]
COC(=O)c1ccc(OCC2c3cc(OC)c(OC)cc3CCN2C(=O)COc2ccc(Cl)cc2)cc1 (stereo not drawn)	10µM*
COc1ccc(C(=O)N2CCCCCC2c2nc(-c3cccnc3)no2)cc1 (stereo not drawn)	-14.8%
Cc1ccc(S(=O)(=O)c2nc(-c3cccs3)oc2SC(C)C)cc1	-9.4%
c1ccc(-c2cnc(Nc3ccc(N4CCOCC4)cc3)c3c2CCO3)nc1	-1.1%[44.1 µM]
COC(=O)c1ccc2nc(C[C@@H]3C[C@@H](C(C)C)[C@H](CNC(=O)c4ccccc4)C=C3C)[nH]c2c1	8.91µM*
CN(C)Cc1cc(C[C@@H]2C[C@H](NC(=O)CC(C)(C)C)C2(C)C)no1	14.1µM*

Screens: PubChem BioAssay, National Center for Advancing Translational Sciences (NCATS)
